Results filed as inconclusive are left out. Calls of active or inactive are those of the source. Unless noted, the call rests on the fitted dose curve; in most records, active means well fitted curve in the direction sought with a large enough effect; inconclusive means small, poorly fitted or top-dose-only effect, or another doubt; inactive means no such curve, though single readings can be large; an effect the other way counts as inactive or inconclusive.
Experiments:
[1] = qHTS for Inhibitors of Plasmodium falciparum (DD2) proliferation (AID 504314);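 further: parasite DNA measured by SYBR Green fluorescence after red cell lysis; plate controls were DMSO vehicle for no effect and artemisinin wells for full effect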
How it was run: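 Quantitative HTS growth inhibition: SYBR Green I binding to parasite DNA after 72 h drug exposure of infected erythrocytes (0.3% parasitemia, 2.5% hematocrit). Signals normalized per plate to inhibitor and vehicle wells.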

[2] = qHTS for Inhibitors of Plasmodium falciparum (GB4) proliferation (AID 504315);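 further: 0% = DMSO vehicle and -100% = 0.29 µM artemisinin control; nearly all actives have a fitted effect of over 50% in size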
How it was run: (§1)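 Erythrocytes infected with P. falciparum line (0.3% parasitemia, 2.5% hematocrit final) incubated with compounds 72 h at 37 °C, 5% CO2; SYBR Green lysis buffer added, fluorescence read next day. Normalized to 0.29 uM artemisinin and DMSO.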

[3] = qHTS for Inhibitors of Plasmodium falciparum (CP250) proliferation (AID 504320);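 further: plate controls were DMSO vehicle for no effect and 0.29 µM artemisinin control for full effect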
How it was run: as §1

[4] = biological target: Atrial natriuretic peptide receptor 1 (Homo sapiens) (UniProt P16066); experiment: Natriuretic polypeptide receptor (hNpr1) antagonism - Pilot CMLD screen (AID 1347052; calls by dose curve;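 further: HEK293 cells with hNpr1 stimulated by hNppA peptide at 0.1 nM; cGMP level read as GloSensor luciferase luminescence after agonist stimulation; series mostly up to about 9.2 µM; on the % scale 0 is the no-effect control and ±100 the full control effect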)
Atrial natriuretic peptide receptor 1 (Homo sapiens), sequence (P16066 whole entry, looked up): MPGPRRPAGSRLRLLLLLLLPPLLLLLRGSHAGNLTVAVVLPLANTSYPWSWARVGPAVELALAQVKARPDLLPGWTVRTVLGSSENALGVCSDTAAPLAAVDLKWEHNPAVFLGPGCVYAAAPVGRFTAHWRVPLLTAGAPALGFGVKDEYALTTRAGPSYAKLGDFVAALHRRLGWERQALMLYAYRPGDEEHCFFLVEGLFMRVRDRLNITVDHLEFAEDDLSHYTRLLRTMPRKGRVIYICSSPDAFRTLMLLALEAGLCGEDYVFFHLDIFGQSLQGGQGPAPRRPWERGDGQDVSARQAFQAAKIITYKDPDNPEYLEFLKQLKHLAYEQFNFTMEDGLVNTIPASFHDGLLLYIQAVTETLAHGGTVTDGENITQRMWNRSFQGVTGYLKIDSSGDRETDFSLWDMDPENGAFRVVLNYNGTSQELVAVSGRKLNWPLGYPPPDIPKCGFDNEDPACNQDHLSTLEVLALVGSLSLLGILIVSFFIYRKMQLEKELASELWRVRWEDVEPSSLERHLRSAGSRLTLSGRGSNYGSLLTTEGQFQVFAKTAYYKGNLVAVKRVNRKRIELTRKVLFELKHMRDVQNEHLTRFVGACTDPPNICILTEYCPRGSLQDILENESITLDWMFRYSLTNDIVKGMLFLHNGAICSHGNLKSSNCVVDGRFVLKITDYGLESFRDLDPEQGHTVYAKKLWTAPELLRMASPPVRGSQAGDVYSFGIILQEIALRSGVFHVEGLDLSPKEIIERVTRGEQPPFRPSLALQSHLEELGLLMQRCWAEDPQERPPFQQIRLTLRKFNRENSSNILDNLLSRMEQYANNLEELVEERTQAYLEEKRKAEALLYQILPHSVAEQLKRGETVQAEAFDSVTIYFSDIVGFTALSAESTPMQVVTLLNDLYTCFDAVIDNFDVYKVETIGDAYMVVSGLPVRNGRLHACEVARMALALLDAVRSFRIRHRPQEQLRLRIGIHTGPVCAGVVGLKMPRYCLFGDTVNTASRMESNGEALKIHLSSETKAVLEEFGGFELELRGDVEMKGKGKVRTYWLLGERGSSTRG

[5] = qHTS for Inhibitors of Plasmodium falciparum (7G8) proliferation (AID 504316);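 further: series mostly up to about 6.7 µM; 0% = DMSO vehicle and -100% = 0.29 µM artemisinin full kill; nearly all actives have a fitted effect of over 65% in size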
How it was run: as §1

[6] = biological target: Cytochrome P450 2C9 (Homo sapiens) (UniProt P11712); experiment: qHTS Assay for Inhibitors and Substrates of Cytochrome P450 2C9 (AID 883); further: on the % scale 0 is the no-effect control and ±100 the full control effect; nearly all actives have a fitted effect of over 60% in size
Cytochrome P450 2C9 (Homo sapiens), sequence (P11712 whole entry, looked up): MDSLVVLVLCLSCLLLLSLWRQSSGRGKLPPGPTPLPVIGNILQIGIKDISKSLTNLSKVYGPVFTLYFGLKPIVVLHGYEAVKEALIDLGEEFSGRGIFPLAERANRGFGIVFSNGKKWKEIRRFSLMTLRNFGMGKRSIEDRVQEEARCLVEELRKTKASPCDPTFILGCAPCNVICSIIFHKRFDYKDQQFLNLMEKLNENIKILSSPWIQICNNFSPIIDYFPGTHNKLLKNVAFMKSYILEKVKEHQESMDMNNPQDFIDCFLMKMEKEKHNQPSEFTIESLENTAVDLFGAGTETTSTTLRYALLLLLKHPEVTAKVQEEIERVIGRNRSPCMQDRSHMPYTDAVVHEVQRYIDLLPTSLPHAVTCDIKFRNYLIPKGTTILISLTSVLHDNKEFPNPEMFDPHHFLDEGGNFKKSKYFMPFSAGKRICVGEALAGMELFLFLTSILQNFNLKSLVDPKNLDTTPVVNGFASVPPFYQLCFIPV
How it was run: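 Inhibition of CYP2C9 is scored as loss of luminescence, with 57uM sulphaphenazole defining 100% inhibition. Substrate Luciferin-H is used at 100uM, equal to its KM; enzyme at 10nM in 25mM KPO4, 60 min at 37C with NADPH regeneration.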

[7] = biological target: Cytochrome P450 3A4 (Homo sapiens) (UniProt P08684); experiment: qHTS Assay for Inhibitors and Substrates of Cytochrome P450 3A4 (AID 884); further: series mostly up to about 57 µM; on the % scale 0 is the no-effect control and ±100 the full control effect; nearly all actives have a fitted effect of over 50% in size
Cytochrome P450 3A4 (Homo sapiens), sequence (P08684 whole entry, looked up): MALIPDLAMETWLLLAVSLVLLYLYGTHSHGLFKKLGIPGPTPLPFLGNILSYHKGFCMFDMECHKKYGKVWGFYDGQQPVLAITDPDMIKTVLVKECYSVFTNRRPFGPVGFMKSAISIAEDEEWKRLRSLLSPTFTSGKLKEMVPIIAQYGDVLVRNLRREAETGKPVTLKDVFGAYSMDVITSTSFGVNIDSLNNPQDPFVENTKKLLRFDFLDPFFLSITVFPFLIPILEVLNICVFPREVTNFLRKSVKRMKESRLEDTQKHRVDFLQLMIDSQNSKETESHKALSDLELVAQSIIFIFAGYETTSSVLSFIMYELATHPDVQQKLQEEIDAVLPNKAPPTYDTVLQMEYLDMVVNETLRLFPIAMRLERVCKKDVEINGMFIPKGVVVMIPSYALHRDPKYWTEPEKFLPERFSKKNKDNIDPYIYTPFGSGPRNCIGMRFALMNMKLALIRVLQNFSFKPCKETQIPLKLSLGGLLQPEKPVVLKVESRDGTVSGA
How it was run: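 20 nM human CYP3A4 with 25 uM Luciferin-PPXE (at KM) in 200 mM KPO4, preincubated 10 min with compound; NADPH regeneration started a 60 min RT reaction. Luciferin detected by luminescence, normalized to 57 uM ketoconazole as full inhibition.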

[8] = biological target: Cytochrome P450 2D6 (Homo sapiens) (UniProt P10635); experiment: qHTS Assay for Inhibitors and Substrates of Cytochrome P450 2D6 (AID 891);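 further: luciferin methyl ether substrate demethylated by CYP2D6 with NADPH regeneration; on the % scale 0 is the no-effect control and ±100 the full control effect; nearly all actives have a fitted effect of over 60% in size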
Cytochrome P450 2D6 (Homo sapiens), sequence (P10635 whole entry, looked up): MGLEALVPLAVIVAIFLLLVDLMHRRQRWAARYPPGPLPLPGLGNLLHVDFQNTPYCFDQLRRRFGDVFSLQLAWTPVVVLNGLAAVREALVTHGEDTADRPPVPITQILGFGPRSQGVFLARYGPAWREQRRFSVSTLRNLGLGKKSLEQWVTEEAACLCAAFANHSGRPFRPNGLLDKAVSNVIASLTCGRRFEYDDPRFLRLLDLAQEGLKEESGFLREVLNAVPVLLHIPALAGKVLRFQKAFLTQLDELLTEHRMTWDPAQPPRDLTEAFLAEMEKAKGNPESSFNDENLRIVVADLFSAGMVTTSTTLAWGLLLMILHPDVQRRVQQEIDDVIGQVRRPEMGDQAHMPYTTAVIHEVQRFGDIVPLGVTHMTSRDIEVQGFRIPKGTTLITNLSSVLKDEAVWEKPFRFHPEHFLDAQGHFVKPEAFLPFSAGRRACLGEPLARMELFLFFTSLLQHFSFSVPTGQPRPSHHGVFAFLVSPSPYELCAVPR
How it was run: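 Human CYP2D6 (5 nM) with 30 uM Luciferin-ME EGE (at Km) in 100 mM KPO4, compound preincubated 10 min, then NADPH regeneration system for 60 min at room temperature. Luciferin read by luminescence; normalized to 1.43 uM quinidine.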

[9] = biological target: Cytochrome P450 2C19 (Homo sapiens) (UniProt P33261); experiment: qHTS Assay for Inhibitors and Substrates of Cytochrome P450 2C19 (AID 899); further: on the % scale 0 is the no-effect control and ±100 the full control effect; nearly all actives have a fitted effect of over 60% in size
Cytochrome P450 2C19 (Homo sapiens), sequence (P33261 whole entry, looked up): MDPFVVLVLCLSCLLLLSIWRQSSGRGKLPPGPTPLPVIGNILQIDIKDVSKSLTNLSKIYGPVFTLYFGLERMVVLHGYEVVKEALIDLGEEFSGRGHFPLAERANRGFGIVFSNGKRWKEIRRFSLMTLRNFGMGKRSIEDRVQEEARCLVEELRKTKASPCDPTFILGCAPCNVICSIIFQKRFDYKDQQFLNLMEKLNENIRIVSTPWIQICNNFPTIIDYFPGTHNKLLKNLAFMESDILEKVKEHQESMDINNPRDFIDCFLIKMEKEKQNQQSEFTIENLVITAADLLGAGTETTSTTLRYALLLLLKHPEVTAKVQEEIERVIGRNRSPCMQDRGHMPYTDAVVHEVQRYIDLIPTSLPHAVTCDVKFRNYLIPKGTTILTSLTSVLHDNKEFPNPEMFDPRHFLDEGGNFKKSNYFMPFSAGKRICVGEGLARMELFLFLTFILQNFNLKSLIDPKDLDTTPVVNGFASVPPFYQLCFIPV
How it was run: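 5nM enzyme + 10uM Luciferin-H EGE (=KM), 50mM KPO4; cpd pin-transferred, 10 min 37C; NADPH regen, 60 min 37C; stopped w/ luciferin detection reagent, 20 min; luminescence. Normalized to 57uM ketoconazole (AC100).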

COC(=O)C1=C(C(=O)OC)[C@@H]2N(C)c3ccccc3[C@@]23CCC(=O)N(CCCOC(C)C)C3=N1
inactive: Potency [1] | Potency [2] | Potency [3] | Potency [4]

CCOC(=O)CCN1C(=O)[C@@H]2[C@H]3[C@H](O)[C@H](O)CC(=NNC(=O)OCc4ccccc4)[C@@H]3CC[C@H]2C1=O
inactive: Potency [1] | Potency [2] | Potency [3] | Potency [4]

COc1ccc2c(c1)[C@@]1(OCCC=C[C@@H]1C)C(=O)N2Cc1ccc(Br)cc1
inactive: Potency [1] | Potency [2] | Potency [3] | Potency [4]

COC(=O)[C@H](Cc1ccccc1)NC(=O)O[C@@H]1C(=O)c2cc(Br)ccc2O[C@H]1c1ccc2c(c1)OCO2
inactive: Potency [1] | Potency [2] | Potency [3] | Potency [4]

C(#C[C@@H]1C=C[C@H]2OC(c3ccccc3)OC[C@H]2O1)c1ccccc1 (stereo partly drawn)
inactive: Potency [1] | Potency [2] | Potency [3] | Potency [4]

C[C@@H]1CC2CCCC2[C@]2(O1)C(=O)Nc1ccccc12 (stereo partly drawn)
inactive: Potency [1] | Potency [2] | Potency [3] | Potency [4]

C[C@H]1Cc2c(COc3ccccc3)nc3c(c2CO1)CN(S(=O)(=O)c1ccc2c(c1)OCCN2C)CC3
inactive: activity, negative = inhibition [1] -3.65% [at 1.12 µM] | Potency [2] | Potency [3] | Potency [4]

CC=CC(=O)C[C@H]1CC[C@@H](C)[C@@H](CCO)O1
inactive: Potency [1] | Potency [2] | Potency [3] | Potency [4]

COc1ccc(-c2nc3c(c4c2C[C@H](c2ccccc2)OC4)CN(S(=O)(=O)c2ccc(NC(C)=O)cc2)CC3)c(C)c1
inactive: activity, negative = inhibition [1] -0.765% [at 1.12 µM] | Potency [2] | Potency [3] | Potency [4]

COc1ccc(O[C@H]2C=C[C@@H](c3ccccc3)O[C@H]2COC(=O)CCC(C)=NOC[C@@H](O)COCc2ccco2)cc1
inactive: Potency [1] | Potency [2] | Potency [3] | Potency [4]

COc1ccc2c(c1)[C@H](C=Cc1ccccc1)[C@@H]([C@H](O)CO)O2
inactive: Potency [1] | Potency [2] | Potency [3] | Potency [4]

CC(=O)O[C@H](C(=O)O[C@@H]1C[C@@H](CCC[C@H]2O[C@H](C(=O)OC(C)C)CC[C@@H]2C)O[C@@H](CC#N)C1)c1ccccc1
inactive: Potency [1] | Potency [2] | Potency [3] | Potency [4]

CC(C)OC(=O)[C@@H]1CC[C@H](C)[C@@H](CCC[C@@H]2CC=C[C@H](CC#N)O2)O1
inactive: Potency [1] | Potency [2] | Potency [3] | Potency [4]

COC(=O)[C@@H]1C=C[C@H](C)[C@H](CCOc2ccccc2)O1
inactive: Potency [1] | Potency [2] | Potency [3] | Potency [4]

O[C@H](CC#CCOc1ccccc1)COCc1ccccc1
inactive: Potency [1] | Potency [2] | Potency [3] | Potency [4]

C=CC[C@@]1(c2ccc(OC)cc2)Oc2ccccc2C2=NCCN=C21
inactive: Potency [1] | Potency [2] | Potency [3] | Potency [4]

C#CCCCON=C1C[C@@H](O)[C@H](O)[C@H]2[C@@H]3C(=O)N(Cc4ccc5c(c4)OCO5)C(=O)[C@@H]3CC[C@H]12
inactive: Potency [1] | Potency [2] | Potency [3] | Potency [4]

COC(=O)c1c(C(=O)OC)c2c3ccccc3cc(C3CC3)n2c1C(=O)OC
inactive: Potency [1] | Potency [2] | Potency [3] | Potency [4]

CCCCCCCc1cc2ccccc2c2c(C=O)c(CCCC)c(C(=O)OC)n12
inactive: Potency [1] | Potency [2] | Potency [3] | Potency [4]

COc1ccc(N2C=C3C(=O)C(C)(OC(=O)C4CCCC4)C(=O)C=C3C=C2c2ccsc2)cc1 (stereo not drawn)
inactive: activity, negative = inhibition [1] -0.73% [at 1.12 µM] | Potency [2] | Potency [3] | Potency [4]

COC(=O)[C@]1(C=C2c3ccccc3C[C@H](OC)[C@@H]2C)[C@@H]2CC=C[C@@H]21
inactive: Potency [1] | Potency [2] | Potency [3] | Potency [4]

COc1ccc2c(c1)O[C@H](c1ccc3c(c1)OCO3)[C@@H](OC(=O)Nc1cc(OC)c(OC)c(OC)c1)C2=O
inactive: Potency [1] | Potency [5] | Potency [4]

C=CCOC(=O)N[C@H](c1ccc(-c2ccccc2)cc1)[C@H](C)C=CCC(=O)OC
inactive: Potency [1] | Potency [2] | Potency [3] | Potency [4]

CC1(OC(=O)C2CCCC2)C(=O)C=C2C=C(c3ccsc3)N(Cc3ccc4c(c3)OCO4)C=C2C1=O (stereo not drawn)
inactive: activity, negative = inhibition [1] -6.6% [at 1.12 µM] | Potency [2] | Potency [3] | Potency [4]

C=CCC1(O)C=CCC2C3C4C(OC(C)(C)C)C2C1C34 (stereo not drawn)
inactive: activity change, negative = inhibition [6] -12.7% [at 11.4 µM] | activity change, negative = inhibition [7] -11.8% [at 11.4 µM] | activity change, negative = inhibition [8] -4.54% [at 11.4 µM] | activity, negative = inhibition [9] -32.4% [at 11.4 µM] | Potency [1] | Potency [2] | Potency [3] | Potency [4]

COC1=C[C@H](C(=O)N2CCCC2)[C@H](C)[C@@H](c2ccccc2)CC1=O
inactive: Potency [1] | Potency [2] | Potency [3] | Potency [4]

CC(C)=CCC12CC3[C@@H](O)C(C(=O)c4ccccc4)(C1=O)C(=O)C(CC=C(C)C)(C2=O)C3(C)C (stereo partly drawn)
inactive: Potency [1] | Potency [5] | Potency [4]

COC(=O)NC(c1ccccc1)c1c[nH]c2ccccc12 (stereo not drawn)
inactive: Potency [1] | Potency [2] | Potency [3] | Potency [4]

COc1ccc2c(c1)O[C@@H](c1cccc(C(F)(F)F)c1)[C@H](OC(=O)NC1CCCC1)C2=O
inactive: Potency [1] | Potency [2] | Potency [3] | Potency [4]
